Source: PubChem BioAssay (several laboratories)
Only some compounds are listed: those with a hit (about 7% of all), similar ones and a draw of the others.
ADAM10 inh: inhibits human ADAM10; O14672; recombinant ADAM10, EDANS/DABCYL FRET peptide cleavage, 3 h; inhibition, % at 7 µM; 370,000 compounds, 0.62% hits; AID 720582;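 active = inhibition above a per-campaign cutoff equal to the mean of compounds falling between control-based bounds plus 3 SD, cut at about 20% in these data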;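 also: 0% = DMSO wells while the 100% control is not disclosed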
Target sequence (O14672 214-748 limits assumed): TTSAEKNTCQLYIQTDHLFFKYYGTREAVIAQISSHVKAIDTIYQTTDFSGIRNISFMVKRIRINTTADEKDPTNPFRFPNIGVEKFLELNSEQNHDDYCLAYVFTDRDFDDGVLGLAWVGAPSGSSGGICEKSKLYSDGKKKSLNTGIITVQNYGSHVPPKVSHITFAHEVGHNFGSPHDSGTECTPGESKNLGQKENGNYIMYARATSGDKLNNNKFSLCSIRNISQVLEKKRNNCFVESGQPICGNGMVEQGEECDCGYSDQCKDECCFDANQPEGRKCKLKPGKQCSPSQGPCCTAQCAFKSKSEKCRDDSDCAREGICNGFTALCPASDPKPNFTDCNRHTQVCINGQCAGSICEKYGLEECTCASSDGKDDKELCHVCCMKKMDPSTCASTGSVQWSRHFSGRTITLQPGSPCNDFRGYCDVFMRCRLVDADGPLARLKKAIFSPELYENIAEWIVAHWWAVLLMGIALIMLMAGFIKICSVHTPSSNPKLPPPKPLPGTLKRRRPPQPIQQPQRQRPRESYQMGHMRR
KLK7 zymogen act: activators of human kallikrein-7 zymogen | 370,000 compounds, 0.9% hits | P49862 | activation, % at 7 µM | purified proKLK7, EDANS-DABCYL substrate fluorescence; 100% is mature enzyme control, 0% vehicle;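 active = activation above the mean of all tested compounds plus 3 SD, computed per campaign excluding outliers beyond control limits, cut at about 13% in these data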
NR3A LBD binder: modulates the human NR3A ligand-binding domain. 340,000 compounds, 2.5% hits. NR3A LBD differential scanning fluorimetry, Tm shift; 0% = protein alone, 100% = glycine-bound protein. AID 1259313. Tm shift relative to glycine control, % at 25 µM;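 active = melting temperature shift of at least 10% of the positive control shift, at one fixed dose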
ADAM17 inh: inhibitors of human ADAM17; 370,000 compounds, 0.83% hits; recombinant ADAM17, EDANS/DABCYL FRET peptide cleavage; P78536; inhibition, % at 6.95 µM;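 active = inhibition above the mean of compounds lying between control limits plus 3 SD, set per campaign, cut at about 8.5% in these data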;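 also: 0% = DMSO-only wells as the low control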
rCAG binder: binds r(CAG) RNA repeats; 370,000 compounds, 1.3% hits; inhibition, % at 3 µM; r(CAG) RNA repeat, TO-PRO-1 dye displacement fluorescence;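 active = inhibition above the plate cutoff, the mean of all test compounds on that plate plus 3 SD, cut at about 35% in these data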;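 also: 0% = DMSO alone and 100% = 100 µM mitoxantrone as full dye displacement; higher means more dye released from RNA so lower well fluorescence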
AHR act: activates the human aryl hydrocarbon receptor | AID 2796 | P35869 | 320,000 compounds, 2.5% hits | activation, % at 5 µM | AHR-responsive luciferase reporter cells, luminescence; in the data active = activation above about 47%;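 also: 0% = vehicle wells and 100% = reference agonist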
ADAM10 confirm: confirmation of inhibitors of human ADAM10; shares compounds with ADAM10 inh; 2,100 compounds, 1% hits; inhibition, % at 6.95 µM; ADAM10 QFRET peptide cleavage, EDANS fluorescence; AID 743208;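 active = inhibition above about 20% chosen separately for each screening run, limit read from the data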;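 also: 0% = DMSO wells and 100% = marimastat wells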
ADAM17 ctr: ADAM17 inhibition, counter-screen for ADAM10 exosite hits; shares compounds with ADAM10 inh; ADAM17 QFRET peptide cleavage, EDANS fluorescence; inhibition, % at 6.95 µM; 2,100 compounds, 0.5% hits; AID 743214;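 active = mean triplicate inhibition above the solvent-only control wells' mean plus 3 SD, cut at about 12% in these data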;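 also: 0% = DMSO wells and 100% = marimastat wells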
ADAM10 counter: ADAM10 inhibition, counter-screen for ADAM17 exosite hits | shares compounds with ADAM17 inh | AID 743256 | recombinant ADAM10, EDANS/DABCYL FRET peptide cleavage, 3 h | inhibition, % at 6.95 µM | 2,900 compounds, 47% hits;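 active = mean inhibition over the triplicate runs exceeds the activity threshold set in the earlier primary screen, cut at about 20% in these data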;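 also: 0% = DMSO wells and 100% = marimastat wells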
ADAM17 confirm: confirmation of inhibitors of human ADAM17; recombinant ADAM17, EDANS/DABCYL QFRET peptide cleavage; inhibition, % at 6.95 µM; shares compounds with ADAM17 inh; 2,900 compounds, 65% hits;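 active = mean inhibition across replicates above the hit cutoff set in the primary screen, cut at about 8.5% in these data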;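 also: 0% = DMSO wells and 100% = marimastat wells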
* = called active by the depositor; / = no result shown.

SMILES	ADAM10 inh	KLK7 zymogen act	NR3A LBD binder	ADAM17 inh	rCAG binder	AHR act	ADAM10 confirm	ADAM17 ctr	ADAM10 counter	ADAM17 confirm
Cc1ccc(C2=CC(=O)C[C@H](c3ccc(F)cc3)C2)cc1	28*	0	-1	12*	-1	3	2	1	22*	17*
CN(c1ccccc1)S(=O)(=O)c1cccc(NC(=O)CSc2ncc(C(F)(F)F)cc2Cl)c1	20*	0	6	10.0*	13	-1	10	4	26*	10*
CC1(C(=O)NS(=O)(=O)c2ccc3c(c2)CCO3)CCN1C(=O)CCc1ccc(Cl)cc1Cl (centres undefined)	-6	0	/	-4	30	/	/	/	/	/
CCc1cc(Cn2nc(-c3ccccc3)cc2C(=O)NCc2ccc(C)cc2)on1	29*	0	-2	9.1*	-4	-2	8	3	24*	13*
CCOC(=O)[C@]12CCCCC/C=C\1N(Cc1ccc(OC)cc1)C(=O)[C@H]2CC(=O)NCc1cccc(C(F)(F)F)c1	21*	1	/	11*	2	/	10	3	34*	14*
O=C(CSc1cn(CCNC(=O)c2c(F)cccc2F)c2ccccc12)NCC1CCCO1 (centres undefined)	0	0	2	0	-3	0	/	/	/	/
CC(=O)Nc1ccc(NC(=O)C2CCCN(c3nnc(-n4cccc4)s3)C2)cc1 (centres undefined)	6	-1	-3	7	9	3	/	/	/	/
CSc1ccc(NC(=O)C2(C)CCN2C(=O)c2sccc2C)cc1 (centres undefined)	1	0	/	-5	0	/	/	/	/	/
Nn1c(SC/C=C/c2ccccc2)nnc1-c1cccnc1	-5	1	-1	-4	-2	11	/	/	/	/
COc1ccc(-c2cn[nH]c2-c2ccc(OCc3ccccc3)cc2O)cc1OC	33*	0	0	9.7*	3	2	11	3	34*	16*
O=C(CC1SC(=Nc2ccccc2)N(CCc2ccccn2)C1=O)Nc1ccc(F)cc1 (centres undefined)	7	1	-15	0	10	0	/	/	/	/
Cc1ccc(C)c(C(=O)COC(=O)CCCC(=O)Nc2cc(C(F)(F)F)ccc2Cl)c1	20*	0	-12	9.8*	1	-10	4	2	25*	11*
C=C(C)COc1ccc(-c2n[nH]c(C)c2Oc2ccccc2OC)c(O)c1	26*	-1	9	12*	10	9	11	3	41*	20*
CCCCNC(=O)C[C@H]1C[C@@]2(C(=O)OC)C(=C[C@H](C(C)(C)C)O[C@@H]2C)N(Cc2ccccc2)C1=O	-3	0	/	1	-2	/	/	/	/	/
CCOC(=O)C1=CN(Cc2cccc(F)c2)S(=O)(=O)NC1c1ccc(Br)cc1F (centres undefined)	21*	0	-4	9.6*	12	/	3	1	24*	15*
CCC(=O)N(Cc1ccco1)c1nc(C(=O)Nc2ccc(Cl)cc2)c(C)s1	22*	1	-2	11*	10	74*	11	3	32*	17*
NS(=O)(=O)c1cccc(NC(=O)/C=C/c2cccs2)c1	2	0	0	0	2	40	/	/	/	/
COC(=O)c1ccc(NC(=O)CCC(=O)c2ccc(F)cc2)cc1	0	0	0	-1	1	1	/	/	/	/
C=C(C)COc1ccc(-c2nc(N)ncc2-c2ccc(OC)cc2)c(O)c1	27*	0	/	16*	7	/	6	4	13	17*
CCc1cc(Cn2nc(-c3ccccc3)cc2C(=O)NCc2cccc(Br)c2)on1	21*	0	2	14*	19	1	13	4	36*	22*
CCCc1nc2ccccc2c(C(=O)OC(C)C(=O)NCc2ccc3c(c2)OCO3)c1CC (centres undefined)	27*	0	-7	10*	2	5	3	1	25*	12*
CCOC(=O)C1=C[C@@H](CC)N(S(=O)(=O)c2ccccc2)[C@H]1c1ccccc1	14	0	/	7	-1	/	/	/	/	/
COc1ccc(NC(=O)NNS(=O)(=O)c2ccc(OC)c(OC)c2)c(OC)c1	-14	0	-3	-4	-5	2	/	/	/	/
CC(=O)Nc1cccc(-c2ccnc3c2CC(C(=O)NCc2ccc(N(C)C)cc2)O3)c1 (centres undefined)	-6	0	/	-1	0	/	/	/	/	/
Cc1ccc(NC(=O)C2CCN(S(=O)(=O)c3ccc4c(c3)C(C)(C)C(=O)N4C)CC2)c(C)c1	-3	0	0	-1	1	0	/	/	/	/
SMILES	ADAM10 inh	KLK7 zymogen act	NR3A LBD binder	ADAM17 inh	rCAG binder	AHR act	ADAM10 confirm	ADAM17 ctr	ADAM10 counter	ADAM17 confirm
O=C1C=C(c2ccc3[nH]ccc3c2)C[C@@H](c2ccc(Cl)cc2)C1	21*	-2	22*	15*	7	7	10	4	7	8
C=C(C)COc1ccc(-c2[nH]ncc2-c2ccccc2)c(O)c1	24*	0	2	11*	6	15	7	3	34*	17*
CCc1nc2ccc(C(=O)Nc3cc(-c4ccccc4)ccc3OC)cn2c1N(C)Cc1nccs1	27*	-2	/	11*	11	/	6	2	20	15*
CCOC(=O)C1=CCC(c2ccccc2)N(S(=O)(=O)c2ccccc2)C1 (centres undefined)	22*	1	/	15*	1	/	3	1	13	6
Cc1c(CC(=O)NCCC(C)C)c(=O)oc2cc3c(cc12)CCC(C)(C)O3	-185	-4	1	-72	-6	6	/	/	/	/
S=c1[nH]nc(-c2ccncc2)n1/N=C/c1ccccc1	1	0	0	3	0	17	/	/	/	/
COC(=O)[C@]12C[C@H](CC(=O)NCc3cccc4ccccc34)C(=O)N(Cc3ccccc3)C1=C[C@H](COCc1ccccc1)O[C@@H]2C	14	1	/	0	14	/	/	/	/	/
O=C(Nc1nc2ccc(F)cc2s1)C1CCN(S(=O)(=O)c2cc([N+](=O)[O-])ccc2Cl)CC1	21*	1	8	8.8*	21	10	5	2	15	13*
